These results are taken from the supplement of paper PMC12350171.

Structures are written as SMILES. Counter-ions that a name gives are not always drawn. Unmarked numbers belong to inactive results.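 How the source made its calls: active = AUC significantly below DMSO controls by Student t-fit with adjusted P under 0.01; inactive = not significantly reduced.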

For the assay, the system named is Haemophilus parainfluenzae. Description: growth AUC normalised to DMSO control (fraction of control); higher = less growth inhibition, active = hit call of the paper. Conditions: 20 µM. Put shortly:
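Pathogens passaged twice anaerobically were inoculated at a starting OD578 of 0.01 into pre-reduced mGAM plates with drug at 20 μM and 1% DMSO, sealed with breathable membranes. Haemophilus parainfluenzae medium was supplemented with hemin and NAD. OD578 was read hourly for 24 h, with three biological replicates. Growth-curve AUC was computed by the trapezoidal rule up to the exponential-to-stationary transition and normalised to DMSO controls on the same plate.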
With `CC[C@@H]1C(=O)OC[C@@H]1Cc1cncn1C` [Pilocarpine nitrate], the “growth AUC normalised to DMSO control” value is 0.981.

For the compound `CC(C)[N+](C)(CCOC(=O)C1c2ccccc2Oc2ccccc21)C(C)C` [Propantheline bromide], the “growth AUC normalised to DMSO control” value was 0.988.

For the compound `CC(C)(C)NCC(O)COc1cccc2c1CCC(=O)N2` (centres undefined) [Carteolol hydrochloride], the “growth AUC normalised to DMSO control” value was 0.985.

Turning to `NCc1ccccc1CC(=O)N[C@@H]1C(=O)N2C(C(=O)O)=C(CSc3nnnn3CC(=O)O)CS[C@H]12` [Ceforanide], the “growth AUC normalised to DMSO control” value is 0.0189 (active).

`CCC[C@@H]1C[C@@H](C(=O)N[C@@H]([C@H]2O[C@H](SC)[C@H](O)[C@@H](O)[C@H]2O)[C@H](C)Cl)N(C)C1` [Clindamycin hydrochloride]: the “growth AUC normalised to DMSO control” value was 0.0463 (active).

For `C(=C\c1ccccc1)/CN1CCN(C(c2ccccc2)c2ccccc2)CC1` [Cinnarizine], the “growth AUC normalised to DMSO control” value was 0.817.

On to `Cc1c(O)c(=O)n(-c2ccccc2)n1C` [Antipyrine, 4-hydroxy], for which the “growth AUC normalised to DMSO control” value is 0.974.

For `Nc1ccc(S(=O)(=O)NC(=O)c2ccccc2)cc1` [Sulfabenzamide], the “growth AUC normalised to DMSO control” value was 1.1.

Take `Nc1ccc(S(=O)(=O)Nc2ccccn2)cc1` [Sulfapyridine]: the “growth AUC normalised to DMSO control” value was 0.976.

For `CCOc1ccc2c(c1)C(C)=CC(C)(C)N2` [Ethoxyquin], the “growth AUC normalised to DMSO control” value is 0.94.

Consider `Nc1nc(N)c2nc(-c3ccccc3)c(N)nc2n1` [Triamterene], for which the “growth AUC normalised to DMSO control” value is 0.935.

For `O=C(N[C@H](CO)[C@H](O)c1ccc([N+](=O)[O-])cc1)C(Cl)Cl` [Chloramphenicol], the “growth AUC normalised to DMSO control” value is 0.0445 (active).

As for `CN1CCC(=C2c3ccccc3CCc3sccc32)CC1` [Pizotifen malate], the “growth AUC normalised to DMSO control” value is 0.936.

For the compound `Cc1cc(=O)oc2cc(O)ccc12` [Hymecromone], the “growth AUC normalised to DMSO control” value was 1.

As to `C[C@]12CCC(=O)C=C1CC[C@@H]1[C@@H]2C(=O)C[C@@]2(C)[C@H]1CC[C@]2(O)C(=O)CO` [Cortisone], the “growth AUC normalised to DMSO control” value was 0.971.

Regarding `CC(COc1ccccc1)NC(C)C(O)c1ccc(O)cc1` (centres undefined) [Isoxsuprine hydrochloride], the “growth AUC normalised to DMSO control” value is 0.939.

Take `NS(=O)(=O)c1cc2c(cc1Cl)NC(CC1CCCC1)NS2(=O)=O` (centres undefined) [Cyclopenthiazide]: the “growth AUC normalised to DMSO control” value was 0.982.

With `Cc1c(N(C)CS(=O)(=O)O)c(=O)n(-c2ccccc2)n1C` [Dipyrone sodium salt], the “growth AUC normalised to DMSO control” value was 1.02.

On to `C=C1/C(=C\C=C2/CCC[C@]3(C)[C@@H]([C@H](C)/C=C/[C@@H](O)C4CC4)CC[C@@H]23)C[C@@H](O)C[C@@H]1O` [Calcipotriene], for which the “growth AUC normalised to DMSO control” value is 0.836.

Consider `CN(C)CCC(c1ccc(Br)cc1)c1ccccn1` (centres undefined) [Brompheniramine maleate], for which the “growth AUC normalised to DMSO control” value was 1.04.

Take `Cc1c(NC(=O)c2cccnc2)c(=O)n(-c2ccccc2)n1C` [Nifenazone]: the “growth AUC normalised to DMSO control” value is 1.01.

For `COC(=O)Nc1nc2cc(C(=O)c3cccs3)ccc2[nH]1` [Nocodazole], the “growth AUC normalised to DMSO control” value was 1.03.

As to `N=C(N)NCc1cccc(I)c1` [Iobenguane sulfate], the “growth AUC normalised to DMSO control” value was 1.02.

Take `COc1ccc2[nH]c([S+]([O-])Cc3ncc(C)c(OC)c3C)nc2c1` (centres undefined) [Omeprazole]: the “growth AUC normalised to DMSO control” value was 0.919.

In the case of `Nc1nc2n[nH]nc2c(=O)[nH]1` [Azaguanine-8], the “growth AUC normalised to DMSO control” value is 0.992.

As for `CS(=O)(=O)c1ccc([C@@H](O)[C@@H](CO)NC(=O)C(Cl)Cl)cc1` [Thiamphenicol], the “growth AUC normalised to DMSO control” value was 0.032 (active).

`CC1=C(CC(=O)O)c2cc(F)ccc2/C1=C\c1ccc([S+](C)[O-])cc1` (centres undefined) [Sulindac]: the “growth AUC normalised to DMSO control” value was 0.942.

For `CN1CCN(C2=Nc3cc(Cl)ccc3Nc3ccccc32)CC1` [Clozapine], the “growth AUC normalised to DMSO control” value is 1.02.

For `COc1cc(N)c(Cl)cc1C(=O)NC1CCN(Cc2ccccc2)CC1` [Clebopride maleate], the “growth AUC normalised to DMSO control” value is 0.989.

For `O=C(O)CCC(=O)c1ccc(-c2ccccc2)cc1` [Fenbufen], the “growth AUC normalised to DMSO control” value is 0.905.

Take `C=C1c2c(Cl)ccc(O)c2C(O)=C2C(=O)[C@]3(O)C(O)=C(C(N)=O)C(=O)[C@@H](N(C)C)[C@@H]3[C@@H](O)[C@H]12.O=C(O)c1cc(S(=O)(=O)O)ccc1O` [Meclocycline sulfosalicylate]: the “growth AUC normalised to DMSO control” value was 0.0341 (active).

In the case of `CC(C)N1CCN(c2ccc(OCC3COC(Cn4cncn4)(c4ccc(Cl)cc4Cl)O3)cc2)CC1` (centres undefined) [Terconazole], the “growth AUC normalised to DMSO control” value is 1.03.

With `CN(C)[C@@H]1C(=O)C(C(N)=O)=C(O)[C@@]2(O)C(=O)C3=C(O)c4c(O)ccc(Cl)c4[C@@H](O)[C@H]3C[C@@H]12` [Demeclocycline hydrochloride], the “growth AUC normalised to DMSO control” value is 0.0384 (active).

`CCCCNc1c(C(=O)OCC)c(C)nc2c1cnn2CC` [Tracazolate hydrochloride]: the “growth AUC normalised to DMSO control” value was 1.04.

Regarding `C[C@]12CC[C@@H]3c4ccc(OS(=O)(=O)O)cc4CC[C@H]3[C@@H]1CCC2=O` [Estropipate piperazine salt], the “growth AUC normalised to DMSO control” value was 0.985.

As for `CCN(CC)CCCC(C)Nc1c2ccc(Cl)cc2nc2ccc(OC)cc12` (centres undefined) [Quinacrine dihydrochloride hydrate], the “growth AUC normalised to DMSO control” value is 0.879.

On to `Cc1cc(-n2c(=O)[nH]c(=O)n(C)c2=O)ccc1Oc1ccc(SC(F)(F)F)cc1` [Toltrazuril], for which the “growth AUC normalised to DMSO control” value was 0.954.

For the compound `C=CC(N)CCC(=O)O` (centres undefined) [Vigabatrin hydrochloride], the “growth AUC normalised to DMSO control” value is 1.02.

With `C[C@@](Cc1ccc(O)c(O)c1)(NN)C(=O)O` [Carbidopa], the “growth AUC normalised to DMSO control” value is 0.996.
